Compound activity (PubChem)
Only some compounds are listed: those with a hit (about 1.2% of all), similar ones and a draw of the others.
Akt phos inh: blocks phosphorylation of Akt; actives 0.32% (n = 360,000); AID 651550; Neuro2A IGF-stimulated pAkt S473 HTRF, 20 min; active compounds read low; activity change, % for hits at 50 µM; in the data active = activity change below about -80%; inconclusive = mostly about -51% to -80%; also: % is scaled to controls: 0 for no effect and ±100 for the full control effect
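Neuro2A cells (4,500/well, DMEM with 0.5% FBS) were treated with compound at a single 50 µM final concentration, stimulated with 6 nM IGF for 20 min at 37 °C, and lysed. Phospho-Akt Ser473 was read by HTRF as 665/615 ratio ×10^4.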
gsp agonist: gsp mutant agonism; gsp mutant cells, cAMP HTRF, 30 min; Potency, µM (highest dose often 76.9 µM), inactives show at the highest dose activation (cAMP increase), actives largely listed as activators; actives 0.13% (n = 340,000); AID 624287; active = well fitted activation curve with a large enough effect; inconclusive = small, poorly fitted or top-dose-only effect, or another doubt; inactive = no such curve, though single readings can be large or run the other way; cell line not stated here;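 also: phosphodiesterase inhibitor Ro 20-1724 added with compounds to block cAMP breakdown; potency is read from the fitted curve at half-maximal effect; nearly all actives have a fitted effect of over 60% in size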
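Cells stably selected in G418 were plated at 2000/well, grown 16-24 hr, then given compounds in DMSO with the PDE inhibitor […] (300 uM solution added) for 30 min at 37C; cAMP was read by HTRF.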
RXFP1 antag: antagonists of human relaxin receptor RXFP1; HEK293-RXFP1, relaxin-stimulated cAMP HTRF, 30 min; active compounds read low; activity change, negative = inhibition, % at 57.5 µM; actives 0.59% (n = 350,000);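 active = activity change of -60% or lower, but not beyond a set lower limit; inconclusive = change between -60% and -40%, or beyond the set limit; inactive = change above -40%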; also: % is scaled to controls: 0 for no effect and ±100 for the full control effect
Target sequence (Q9HBX9 whole entry, looked up): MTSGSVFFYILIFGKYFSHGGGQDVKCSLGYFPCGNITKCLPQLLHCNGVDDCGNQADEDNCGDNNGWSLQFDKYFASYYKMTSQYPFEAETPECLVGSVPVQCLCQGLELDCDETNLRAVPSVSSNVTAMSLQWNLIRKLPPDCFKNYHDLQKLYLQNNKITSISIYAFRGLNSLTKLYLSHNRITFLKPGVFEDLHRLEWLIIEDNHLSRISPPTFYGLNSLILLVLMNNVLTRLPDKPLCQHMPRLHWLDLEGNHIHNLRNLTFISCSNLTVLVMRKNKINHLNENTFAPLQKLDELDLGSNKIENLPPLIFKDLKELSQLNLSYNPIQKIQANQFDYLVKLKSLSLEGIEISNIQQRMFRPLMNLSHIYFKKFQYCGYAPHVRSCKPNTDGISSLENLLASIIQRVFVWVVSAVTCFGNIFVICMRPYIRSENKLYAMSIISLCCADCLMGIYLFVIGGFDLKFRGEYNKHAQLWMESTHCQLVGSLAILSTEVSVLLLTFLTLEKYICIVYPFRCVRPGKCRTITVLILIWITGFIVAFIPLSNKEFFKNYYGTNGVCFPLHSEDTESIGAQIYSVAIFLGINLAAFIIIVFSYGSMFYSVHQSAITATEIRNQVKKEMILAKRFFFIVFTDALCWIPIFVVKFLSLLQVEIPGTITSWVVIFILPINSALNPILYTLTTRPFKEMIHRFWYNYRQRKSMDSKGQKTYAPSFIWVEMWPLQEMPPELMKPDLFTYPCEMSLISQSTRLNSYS
RXFP1 ag: RXFP1 (human) receptor agonism; Q9HBX9; HEK293T-RXFP1 cAMP TR-FRET, 30 min; response scale: percent of porcine relaxin response, buffer zero; Potency, µM (titrated, usually from 57.5 µM), without a hit: top-dose activation, hits mostly activators; actives 0.3% (n = 370,000); AID 2676; active = well fitted activation curve with a large enough effect; inconclusive = small, poorly fitted or top-dose-only effect; also: potency is read from the fitted curve at half-maximal effect; % is scaled to controls: 0 for no effect and ±100 for the full control effect; nearly all actives have a fitted effect of over 60% in size
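cAMP rise read by TR-FRET after 30 min, 37C compound exposure (up to 58 uM) in RXFP1-transfected HEK293 cells with Ro 20174 present. EC50 from Hill-equation fits, with 29 nM porcine relaxin as 100% and buffer as basal.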
gsp antag: antagonists of gsp mutant (McCune-Albright syndrome) | actives 0.4% (n = 340,000) | gsp-mutant cells, cAMP HTRF, 30 min | Potency, µM (highest dose often 76.9 µM), inactives show at the highest dose activity change, negative = inhibition, actives largely listed as inhibitors; calls by dose curve; cell line not stated here;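 also: intracellular cAMP measured with PDE inhibitor Ro 20-1724 present during compound exposure; potency is read from the fitted curve at half-maximal effect; % is scaled to controls: 0 for no effect and ±100 for the full control effect; nearly all actives have a fitted effect of over 65% in size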
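Cells, 2000/well, grown 16–24 h in DMEM 10% FBS with 0.5 mg/ml G418, then compounds plus […] (300 uM addition stock), 30 min at 37C. cAMP read by HTRF (cAMP-d2 and anti-cAMP antibody-K in lysis buffer) after 30 min RT.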
The depositor's hits bear a star; i = inactive; ? = inconclusive; · = no result given; [ ] = remark or other dose.

SMILES | Akt phos inh | gsp agonist | RXFP1 antag | RXFP1 ag | gsp antag
Cc1ccc(S(=O)(=O)CC(=O)N(CCCN2CCOCC2)c2nc3c(F)cccc3s2)cc1 | i | 7%[15.4 µM] | ? | 1% | -19%
Cc1ccc(-n2c(=S)[nH]c3sc4c(c3c2=O)CCC4)cc1 | i | 55%[15.4 µM] | -1 | 13µM* | 12%
COc1ccc(S(=O)(=O)N(C)CC(=O)NC2CCCC2)cc1Cl | -110%* | -37% | -3 | 0% | 8%
Nc1nnnn1/N=C/c1ccco1 | -130%* | 8% | 11 | 2% | -1%
CCOC(=O)C1=C(COC(=O)/C=C/c2ccc(SC)cc2)NC(=O)NC1C (stereo unspecified) | i | 1%[15.4 µM] | -76* | 0% | 0%
C[C@@H]1CC[C@@]2(OC1)O[C@H]1C[C@H]3[C@@H]4CC[C@H]5C[C@@H](O)CC[C@]5(C)[C@H]4CC(=O)[C@]3(C)[C@H]1[C@@H]2C | · | · | -8 | · | ·
Cc1cccc2c1NC(=O)/C2=C\C(=O)c1cccs1 | i | -2% | -92* | 1% | 10%
COC(=O)CN1C(c2ccccc2O)Nc2ccc(Br)cc2C1c1ccccc1 (stereo unspecified) | i | -3% | -4 | -1% | -4%
CCc1nnc(SC(CC)C(=O)Nc2ccc(OC)c(Cl)c2)c2cc3occc3n12 (stereo unspecified) | · | · | -19 | 24% | ·
CCN(CC)CCOC(=O)c1ccc(NC(=O)c2nn(-c3ccc(C)cc3)c(=O)c3c2c2ccccc2n3C)cc1 | · | · | -12 | 4% | ·
COc1cc(OC)cc(C2=NC3(CCC(C)CC3)NC2=S)c1 (stereo unspecified) | i | -17%[15.4 µM] | -108* | 1% | -11%
C/C(=N\NC(=O)c1c(C)nc2ccccn12)c1ccc(N2CCOCC2)cc1 | i | ? | 5 | 14µM* | 8%
O=S1(=O)CCN2C(Cc3ccc(SC(F)F)cc3)=CSC2=N1 | i | ? | -9 | -1% | 32µM*
c1ccc(CC(Cc2ccccc2)c2ccccn2)cc1 | i | -115% | -13 | · | -5%
COc1ccc2c(c1)O[C@@H](c1cccc(C(F)(F)F)c1)[C@H](OC(=O)Nc1ccc(OC(F)F)cc1)C2=O | i | 8% | · | 4% | 11µM*
COCCn1c(=S)[nH]c2cc(C(=O)N3CC(C)CC(C)C3)ccc2c1=O (stereo unspecified) | i | ? | 8 | -3% | -14%
CC(C)OCCCn1c(=O)c2ccccc2n2c(CCC(=O)N3CCN(c4ccccn4)CC3)nnc12 | i | 20µM* | -29 | 19% | -8%
Cc1nnc(NC(=O)C2c3ccccc3Oc3ccccc32)s1 | i | 12% | -28 | 1% | 1%
CC(C)CCN1CCN(Cc2cccn2-c2cccnc2)CC1CCO (stereo unspecified) | i | -21% | 1 | -2% | 2%
Cc1csc(C(C#N)C(=O)c2cc3ccccc3o2)n1 (stereo unspecified) | i | 10% | -18 | 0% | 25µM*
Cc1nnc(Nc2ccc(S(N)(=O)=O)cc2)c2ccccc12 | i | ? | 35 | 25µM* | 23%
CC(C)(C)C(=O)COC(=O)c1ccc(N)c([N+](=O)[O-])c1 | i | -15% | -2 | 1% | 13%
COc1ccc(N2C(=O)CC(Sc3nnc(-c4ccccc4)o3)C2=O)cc1 (stereo unspecified) | · | 28µM* | -7 | 18% | 6%
Cc1cc(/C=C2/NC(=O)N(Cc3ccccc3F)C2=O)c(C)n1C(C)C | i | -5%[15.4 µM] | -22 | 2% | 11µM*
CCC(COC(=O)Nc1cccc(C)c1C)NC(=O)OCC(C)C (stereo unspecified) | i | -49% | -5 | 0% | -4%
SMILES | Akt phos inh | gsp agonist | RXFP1 antag | RXFP1 ag | gsp antag
C[C@]12CCC(=O)C=C1[C@@H]1C[C@@H]1[C@H]1[C@@H]3[C@@H]4C[C@@H]4[C@@]4(CCC(=O)O4)[C@@]3(C)CC[C@@H]12 | · | · | -25 | · | ·
Cc1cccc(-c2nc(SCc3cc(=O)c4c(C)cc(C)cc4[nH]3)n[nH]2)c1 | · | · | -70* | -3% | ·
C[C@@H](NCCCc1cccc(C(F)(F)F)c1)c1cccc2ccccc12 | · | · | -68* | · | ·
CCC1CN(C(=O)Nc2cc(C)ccc2OC)c2cc(Cl)ccc2O1 (stereo unspecified) | · | · | -61* | -1% | ·
Cc1cccc(N2CCN(C(=O)CCCSc3nc4ccccc4[nH]3)CC2)c1C | i | -3% | -29 | 2% | 45µM*
Cc1nc(OCC(C)C)c2sc3nc4c(cc3c2n1)COC(C)(C)C4 | i | 22%[15.4 µM] | -103* | 1% | 4%
COc1ccc(CCC(=O)NCCc2csc(-c3cccc(F)c3)n2)cc1 | · | · | -14 | 1% | ·
COc1cccc(CN2CCN(Cc3cccn3-c3cccnc3)CC2CCO)c1 (stereo unspecified) | i | -13% | -7 | 1% | 50µM*
CCn1nnc(NC(=O)c2cccnc2)n1 | i | -22% | -11 | 2% | 4%
O=C(Nc1ccc(F)cc1)c1cccn1-c1nnc(N2CCCCC2)s1 | · | · | -15 | -1% | ·
O=C(NCCc1ccc(Cl)cc1)c1cccn1-c1nnc(N2CCCCC2)s1 | · | · | -34 | 0% | ·
CCOC(=O)CCCCC(=O)c1[nH]c(=O)[nH]c1CSc1nnc2c3cc(Br)ccc3n(C)c2n1 | · | · | · | 14µM* | ·
OCC1(Cc2cccc(Cl)c2)CCCN(Cc2ccc(F)c(F)c2)C1 (stereo unspecified) | i | 6%[15.4 µM] | -28 | -1% | 1%
CC(C)(C)C1CCc2c(sc(NC(=O)CCC(=O)O)c2C(=O)Nc2ccccc2C(F)(F)F)C1 (stereo unspecified) | · | · | -21 | 0% | ·
Cc1ccccc1S(=O)(=O)Cc1ccc(C(=O)NC2CC2)o1 | · | -6% | 6 | 1% | 28µM*
CCc1nc(SCc2ccc(F)cc2)[nH]c(=O)c1C#N | i | -11% | -18 | -1% | 35µM*
Cc1ccc(Cl)cc1N1CCN(C(=O)c2cnc(N3CCOCC3)c3ccccc23)CC1 | · | · | -82* | -1% | ·
COc1ccc(OC)c(/C(O)=C/C(=O)C(=O)Nc2cc(C)cc(C)c2)c1 | -106%* | -33% | 4 | 0% | -17%
CCc1ccc(OCC(=O)Nc2ccc(-c3nc4ccccc4o3)c(O)c2)cc1 | -102%* | -1% | -8 | 30% | -3%
O=C(NCC(=O)N1CCN(S(=O)(=O)c2ccccc2)CC1)c1ccc2ccccc2c1 | i | -29% | 4 | 3% | ?
CCN(CC)CCN | · | · | -19 | · | ·
CCN(c1cccc(C)c1)S(=O)(=O)c1nnc(NC(=O)C2CCCCC2)s1 | · | · | -9 | 6% | ·
COc1ccc(-n2c(=O)c3c4c(sc3n(Cc3c(F)cccc3Cl)c2=O)CN(C(C)=O)CC4)cc1OC | · | · | -16 | 2% | ·
Cc1nnc(N2CCN(c3ccccc3F)CC2)c2c1nnn2Cc1ccccc1Cl | · | · | -8 | 5% | ·
O=C(COc1ccccc1-c1nc(-c2ccccc2)no1)Nc1cccc([N+](=O)[O-])c1 | · | · | 2 | -2% | ·
COc1ccc(NC(=O)CN2C(=O)CC(c3ccc(C)c(C)c3)=Nc3ccccc32)cc1OC | · | · | -9 | -1% | ·
O=C1OC(/C(=C\Nc2cc(Cl)ccc2O)[N+](=O)[O-])c2ccccc21 (stereo unspecified) | i | 19%[15.4 µM] | -82* | 0% | -24%
